About 83,000 compounds went through this panel and 20% of them were active in at least one assay; those are over-represented in the sample as a whole.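 Step 1: grow cells in 96-well plates. Step 2: add test compound at a single concentration. Step 3: incubate 48 h. Step 4: record percent growth.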 Values without a mark were called inactive. Active and inactive are the calls of the source. Rule for the calls: active = growth percent below 10; inactive = the rest.
Test system: HOP-92 NSCLC
Experiment: NCI-60 one-dose screen, 48 h (100 = growth as untreated, 0 = no growth, -100 = all killed)
Conditions: 10 µM unless noted

Row | SMILES | growth [%]
1 | Cc1nc2c3c(ncn2n1)Oc1c(c(=O)[nH]c2ccccc12)C3c1ccc(Cl)cc1 (stereo not drawn) | 74.2
2 | O=C(NNC(=S)Nc1ccccc1)c1cc2ccc1CCc1ccc(cc1)CC2 | 48.8
3 | S=c1[nH]nc(-c2cc3ccc2CCc2ccc(cc2)CC3)n1-c1ccccc1 | 98.4
4 | S=c1[nH]nc(-c2cc3ccc2CCc2ccc(cc2)CC3)n1C1CC1 | 96.1
5 | CCN(CC)CCOC(=O)C(c1ccccc1)(c1ccccc1)C(C)C | 77.7
6 | CCN1CCN(CC(=O)N2c3cccc4cccc(c34)N(C(=O)CN3CCN(CC)CC3)C2c2cn(-c3ccccc3)nc2-c2cccc([N+](=O)[O-])c2)CC1 | 61.4
7 | Cc1ccc2[nH]c(=O)c3c(c2c1)Oc1ncn2nc(-c4ccco4)nc2c1C3c1ccc(Cl)cc1 (stereo not drawn) | 78.5
8 | CC(=O)Oc1csc(N(C(C)=O)c2cccc(C(F)(F)F)c2)n1 | 45.7
9 | COc1ccc(/C=C\c2cc(OC)c(OC)c(OC)c2)cc1OC(=O)c1cccc(Cn2cc(CCOC(=O)c3cccc(Cn4nnc5c4C(=O)c4ccccc4C5=O)c3)nn2)c1 | 52.6

Test system: NCI-H522 lung
Experiment: as above
Conditions: 10 µM unless noted

Row | SMILES | growth
10 | CCCCN(CCCC)c1ccc(C(=N)c2ccc(N(CCCC)CCCC)cc2)cc1 | -87% (active)
11 | Clc1ccc(-c2nc3ccccc3s2)cc1Cl | 82.7%
12 | Cc1nc2c3c(ncn2n1)Oc1c(c(=O)[nH]c2ccccc12)C3c1ccc(Cl)cc1 (stereo not drawn) | 87.6%
13 | O=C(NNC(=S)Nc1ccccc1)c1cc2ccc1CCc1ccc(cc1)CC2 | 76%
14 | O=C(Nc1ccc2c(c1)OCCO2)C(=O)c1c[nH]c2ccccc12 | -40.4% (active)
15 | COc1ccc2c(c1)C(c1cc(OC)c3c(c1)OCO3)C1=C(COC1=O)N2 (stereo not drawn) | -38.5% (active)
16 | Fc1ccc(Nc2nc(NCCNc3ccnc4cc(Cl)ccc34)nc(N3CCOCC3)n2)cc1 | 48.1%
17 | S=c1[nH]nc(-c2cc3ccc2CCc2ccc(cc2)CC3)n1-c1ccccc1 | 87.3%
18 | CC(C)(C)NCCC(O)c1cc2c(Cl)cc(Cl)cc2c2cc(C(F)(F)F)ccc12 (stereo not drawn) | -81.8% (active)
19 | COc1ccc2cc(-c3ccc(-c4ccc(C(=N)N)cc4)s3)ccc2c1 | 102%
20 | CCN(CC)CCC(CNc1c2ccc(Cl)cc2nc2ccc(OC)cc12)c1ccccc1 (stereo not drawn) | -81% (active)
21 | Cc1ccc(S(=O)(=O)C2=C3C(=C(c4ccccc4)c4ccccc43)CN(S(=O)(=O)c3ccc(C)cc3)C2)cc1 | -45.9% (active)
22 | Cc1ccc(S(=O)(=O)NCCNc2nccc(-c3c(-c4cccc(N)c4)nc4sccn34)n2)cc1 | 83.5%
23 | CC(C)NCCCNC1=C(Cl)C(=O)c2ccccc2C1=O | 91.9%
24 | COc1cccc(CC(C)=C(c2ccc(OCCN(C)C)cc2)c2ccc(OCCN(C)C)cc2)c1 | -39.8% (active)
25 | S=c1[nH]nc(-c2cc3ccc2CCc2ccc(cc2)CC3)n1C1CC1 | 89.6%
26 | COc1ccc(Nc2[nH]n3c(=O)cc(-c4ccccc4)nc3c2C(=O)Nc2ccc(C)cc2)c(OC)c1 | 78.2%
27 | O=c1[nH]c2ccc(Br)cc2c2c1C(c1ccc(Cl)cc1)c1c(ncn3nc(-c4ccco4)nc13)O2 (stereo not drawn) | 69.4%
28 | COc1cc(-c2nn(-c3cccc(NC(=O)Nc4cc(C(F)(F)F)cc(C(F)(F)F)c4)c3)cc2-c2ccncc2)ccc1Cl | -34.4% (active)
29 | COc1cc(/C=C/C(=O)N2CCN(C(=O)/C=C/c3cc(OC)c(OC)c(OC)c3)CC2)cc(OC)c1OC | 87.5%

Row | SMILES | growth
30 | CCN(CC)CCOC(=O)C(c1ccccc1)(c1ccccc1)C(C)C | 86.6%
31 | C=C[C@@H]1C[C@H](O)Cc2c(C)cc(C)cc2N1 | 101%
32 | N=C(N)c1ccc(-c2cc(Cl)cc(Cl)c2)cn1 | 90.1%
33 | CCCCCCCCCCCCNC(=O)[C@H]1CSC(c2ccsc2)N1 (stereo partly drawn) | 32.7%
34 | O=C(NCc1cn(Cc2cccc(Oc3ccccc3)c2)nn1)c1cccnc1Nc1ccc(F)cc1 | 31.3%
35 | CCN1CCN(CC(=O)N2c3cccc4cccc(c34)N(C(=O)CN3CCN(CC)CC3)C2c2cn(-c3ccccc3)nc2-c2cccc([N+](=O)[O-])c2)CC1 | -64.7% (active)
36 | O=S(=O)(NCCCNc1nccc(-n2ccc3cccnc32)n1)c1ccc(Br)cc1 | 92.6%
37 | COC(=O)C(Sc1ccc(Cl)cc1)C1SC(=S)N(Cc2ccccc2)C1=O (stereo not drawn) | 96.7%
38 | Cc1ccc2[nH]c(=O)c3c(c2c1)Oc1ncn2nc(-c4ccco4)nc2c1C3c1ccc(Cl)cc1 (stereo not drawn) | 89.5%
39 | c1ccc(-c2cn(-c3ccccc3)c(-c3ccccc3)n2)cc1 | 73.9%
40 | CCN(CC)CCCC(C)Nc1c2ccc(Cl)cc2nc2cc(OC)c(OC)cc12 (stereo not drawn) | 14.9%
41 | CN(C)c1cccc2c(S(=O)(=O)/N=C(\N)Nc3nc4ccccc4s3)cccc12 | 30.1%
42 | O=C(Nc1ccc(Cl)c(Cl)c1)NS(=O)(=O)c1cnccc1Oc1ccc(F)cc1 | 20.2%
43 | Cc1ccc2nc(Cl)cc(=O)n2c1 | 116%
44 | Cn1ccc(=O)c(S(N)(=O)=O)c1 | 96.2%
45 | COc1ccc(-c2c(N)n[nH]c2-c2cc3c(c(OC)c2OC)OCO3)cc1 | 81.5%
46 | CC(=O)Oc1csc(N(C(C)=O)c2cccc(C(F)(F)F)c2)n1 | 83.1%
47 | C=C1CCC2C3(C)COC(C)(C)OC3CCC2(C)C1C/C=C1/C(=O)OCC1Oc1ccccc1OC (stereo not drawn) | 17.5%
48 | COc1ccc(/C=C\c2cc(OC)c(OC)c(OC)c2)cc1OC(=O)c1cccc(Cn2cc(CCOC(=O)c3cccc(Cn4nnc5c4C(=O)c4ccccc4C5=O)c3)nn2)c1 | 6.06% (active)
